# Screening results deposited in PubChem by University of Kansas High Throughput Screening Laboratory.
# Pf apPOL block: Pf-apPOL inhibitors, biochemical, fluorescence | Plasmodium falciparum apicoplast DNA polymerase (apPOL) | Recombinant Pf-apPOL, molecular beacon fluorescence, 1.5 h | inhibition, % at 10 µM | 210,000 tested, 0.25% active | AID 1794808, 2022
# mHTT CaM bind: mutant huntingtin-calmodulin interaction inhibitors – biochemical, AlphaScreen, primary screen; P42858; AlphaScreen His-mHTT/GST-CaM binding, luminescence; inhibition, % at 15 µM; 190,000 tested, 3.6% active; AID 1671202, 2021;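 also: 0% = both proteins with DMSO and 100% = one protein alone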
# The depositor's hits bear a star; · = no result shown. This is one part of a sample in which hits are shown more often than they occur. Rule as the data show it: active = inhibition above about 50%; inactive = the rest.
SMILES,Pf apPOL block,mHTT CaM bind
O=c1oc2cc3occ(-c4ccc(Cl)cc4)c3cc2c2c1CCC2,80*,-2
O=C(O)CN1C(=O)C(=Cc2ccccc2O)SC1=S,0,17
O=C(Cn1c2c(c(-c3ccccc3Cl)cc1=O)CCC2)NCc1ccccc1Cl,0,13
O=[N+]([O-])c1ccc(N2CCN(Cc3ccccc3)CC2)cc1NC1CC1,-7,27
CC1C(=O)N(c2cccc(Br)c2)CCN1C(=O)c1ccc(F)cc1 (stereo unspecified),-1,-4
C=CCOc1ccccc1CNc1ccccc1F,3,-87
CC(=O)N(C)c1ccc(NC(=O)c2ccc(Cn3cc(Br)cn3)cc2)cc1,-1,8
CCCCOCC(O)C[N+]1(Cc2ccccc2)CCOCC1 (stereo unspecified),-2,-5
COc1ccc2cc(-c3nnc(NCc4ccccc4)s3)c(=O)oc2c1,-4,0
COc1ccc(-n2cnnn2)c(OC)c1,-2,-4
COc1cccc(CC(=O)N2CCc3c(c(C(=O)NCc4cccc(C)c4)nn3C)C2)c1,-4,54*
O=[N+]([O-])c1cc(C(F)(F)F)cc([N+](=O)[O-])c1Sc1nc2ccccc2[nH]1,3,99*
COc1ccc(NC(=O)C2CC(c3cc(OC)c(OC)c(OC)c3)=NO2)cc1OC (stereo unspecified),-5,46
C=C(C)COc1ccc2c(c1)OC(=Cc1cccc(OC)c1)C2=O,-7,73*
COc1ccc(/C=C2/C(=O)N(c3ccc(Cl)c(Cl)c3)N=C2C)cc1Br,1,0
O=C(Nc1ccc(F)c(Cl)c1)N1CCC2(CC1)Nc1cc(F)ccc1-n1cccc12,2,97*
O=S(=O)(Nc1nccs1)c1ccc(N=Cc2ccccc2O)cc1,6,10
COc1ccc(C(=O)N/C(=C/c2ccc3c(c2)OCO3)C(=O)NCC(=O)O)cc1,10,4
Cc1ccccc1C(=O)N1CCCC(c2ccnc(-c3ccc(F)cc3)n2)C1 (stereo unspecified),0,73*
N#Cc1c(SCC(=O)Nc2nncs2)sc2c(O)cc(=O)[nH]c12,·,54*
Cc1cc(O)c2c(c1)C(=O)c1cc(O)cc(O)c1C2=O,-68,·
CN(C)c1ccc(C(=O)N2CCC(CCOc3cccc(F)c3)CC2)cc1,-4,15
O=C(NC1CCCC1)C1c2ccccc2C(=O)N1Cc1ccccc1Cl (stereo unspecified),1,53*
Cc1onc(-c2ccccc2Cl)c1C(=O)N1CCN=C1SCc1ccccc1,-13,-7
O=C1N=C(N2CCN(c3ccccc3)CC2)S/C1=C\c1ccc(O)cc1,0,45
SMILES,Pf apPOL block,mHTT CaM bind
COc1ccc(C2C3=C(Nc4ncnn42)c2ccccc2OC3c2cccc(Cl)c2)cc1 (stereo unspecified),-10,41
COc1cccc(C2C3=C(CC(C)(C)CC3=O)NC3=C2C(=O)c2ccccc23)c1OC (stereo unspecified),-6,44
CCC(C(=O)O)N1C(=O)C(=Cc2cc(OC)c(OC)c(OC)c2)SC1=S (stereo unspecified),2,19
O=S(=O)(NCc1csc2ccc(Cl)cc12)c1ccc2c(c1)CCO2,-2,·
Cc1cc(NC(=O)c2ccc(S(=O)(=O)N(C)C)o2)no1,0,-14
COC(=O)c1ccccc1NC(=O)C1CC(c2ccccc2F)=NO1 (stereo unspecified),-3,-16
O=C(Nc1ccc(I)cc1)c1cccc(S(=O)(=O)N2CCCC2)c1,-4,-4
O=C1C2CC=CCC2C(=O)N1c1ccc(NC2CCCc3ccccc32)c([N+](=O)[O-])c1 (stereo unspecified),-22,47
COc1ccccc1CNC(=O)C1CN(C(=O)c2cccs2)CC12CCCCC2 (stereo unspecified),0,14
N#CC1(c2ccccc2)CCc2c(sc3ncnc(N4CCOCC4)c23)C1 (stereo unspecified),-10,-5
Cn1cc(S(=O)(=O)Nc2ccc(F)cc2Cl)c2cccnc21,93*,69*
Cc1cccc(N=Cc2cc(Cl)cc([N+](=O)[O-])c2O)c1,-4,14
O=C(NCc1ccc(F)c(Cl)c1)C1CCN(c2cncnc2N2CCCC2)CC1,2,90*
CC1(c2ccccc2)CC(C)(C)N(C(=O)C(F)(F)F)c2ccccc21 (stereo unspecified),8,-31
CCCCNC(=O)NC(=O)c1c(Cl)nc(Cl)c(Cl)c1C,-6,-4
CCC1=NN(C(=O)c2ccc(Br)cc2)C(O)(c2ccc(OC)cc2)C1 (stereo unspecified),-1,59*
CCc1ccc(NC(=O)N2CCC(n3c(-c4ccco4)nc4cccnc43)C2)cc1 (stereo unspecified),0,51*
N#CC(=Cc1c(Cl)cccc1Cl)S(=O)(=O)c1ccc(Cl)cc1,-5,·
CCC(C)NS(=O)(=O)C1CON(C)C1c1ccccc1Cl (stereo unspecified),-5,-7
CSc1nnc2c(n1)OC(c1ccccn1)Nc1ccc(Br)cc1-2 (stereo unspecified),-10,22
Cc1ccc(NC(=O)N2CCc3c(c(COCc4cccc(F)c4)nn3C)C2)cc1F,-8,12
O=C(c1ccccc1)N1CCC(CCNS(=O)(=O)c2cc(F)ccc2F)CC1,-3,49
CCc1noc(-c2cccnc2N2CCCN(Cc3cc(F)cc(F)c3)CC2)n1,4,-56
COc1ccc(C2Oc3c(Br)cc(Br)cc3C=C2[N+](=O)[O-])cc1OC (stereo unspecified),-7,69*
O=C(c1cccs1)N1N=C(c2cccs2)CC1c1cc([N+](=O)[O-])ccc1O (stereo unspecified),2,48
